{
  "source": "PubChem BioAssay AID743366",
  "about": "(National Center for Advancing Translational Sciences (NCATS), 2014)",
  "data": [
    {"experiment": "qHTS profiling of inhibitors of Plasmodium falciparum (HB3) proliferation (acoustic dispense)", "conditions": "P. falciparum HB3 in erythrocytes, SYBR Green, 72 h; at 49.8 µM (top of the series) unless noted", "values": [
      {"smiles": "CC(Sc1nc2ccccc2[nH]1)C(=O)NN=Cc1cc(Br)ccc1O", "note": "(stereo not drawn)", "activity (normalised, proliferation)": "-0.944% [at 4.15 µM]"},
      {"smiles": "Nc1cccc(-c2csc(NC(=O)CCCCCCC(=O)NO)n2)c1", "activity (normalised, proliferation)": "-0.958%"},
      {"smiles": "Nc1ccc(-c2ccc3ncc4ccc(=O)n(-c5cccc(C(F)(F)F)c5)c4c3c2)cn1", "activity (normalised, proliferation)": "-1.37%"},
      {"smiles": "C[C@H]1Cc2c([nH]c3cc(Cl)c(F)cc23)[C@@]2(N1)C(=O)Nc1ccc(Cl)cc12", "activity (normalised, proliferation)": "-0.548%"},
      {"smiles": "CCN(CC)CCCC(C)Nc1ccnc2cc(Cl)ccc12", "note": "(stereo not drawn)", "activity (normalised, proliferation)": "-0.388%"},
      {"smiles": "COc1ncnc(NS(=O)(=O)c2ccc(N)cc2)c1OC", "activity (normalised, proliferation)": "102%"},
      {"smiles": "COC(=O)[C@]12CCC(C)(C)C[C@@H]1[C@@H]1C(=O)C=C3[C@@]4(C)C=C(C#N)C(=O)C(C)(C)[C@@H]4CC[C@@]3(C)[C@]1(C)CC2", "activity (normalised, proliferation)": "41.4%"},
      {"smiles": "COc1cc(NCc2ccc3nc(N)nc(N)c3c2C)cc(OC)c1OC", "activity (normalised, proliferation)": "-2.34%"},
      {"smiles": "CN(C(=O)OC(C)(C)C)[C@@H](Cc1ccc(O[S+](=O)([O-])c2cccc3cnccc23)cc1)C(=O)N1CCN(C(=O)OCc2ccccc2)CC1", "activity (normalised, proliferation)": "2.29%"},
      {"smiles": "CC1(CN2CCC(n3c(=O)[nH]c4ccccc43)CC2)OCc2ccccc2-n2cccc21", "note": "(stereo not drawn)", "activity (normalised, proliferation)": "24.8%"},
      {"smiles": "O=C1C(=O)c2ccccc2C(O)=C1C1CCC(c2ccc(Cl)cc2)CC1", "note": "(stereo not drawn)", "activity (normalised, proliferation)": "3.49%"},
      {"smiles": "Cc1ccc([N+](=O)[O-])cc1S(=O)(=O)N(C)N=Cc1cnc2ccc(Br)cn12", "activity (normalised, proliferation)": "13.3%"},
      {"smiles": "c1cncc(CN2CCC(n3ncc4c(N5CCOCC5)nc(-c5ccc6[nH]ccc6c5)nc43)CC2)c1", "activity (normalised, proliferation)": "-0.669%"},
      {"smiles": "C1CCC(C(CC2CCCCN2)C2CCCCC2)CC1", "note": "(stereo not drawn)", "activity (normalised, proliferation)": "-0.0393%"},
      {"smiles": "Cn1c2ccccc2c2c3c(c4c5ccccc5n(CCC#N)c4c21)CNC3=O", "activity (normalised, proliferation)": "106%"},
      {"smiles": "Cn1cc(CNCC2CCN(c3ncc(C(=O)NO)cn3)CC2)c2ccccc21", "activity (normalised, proliferation)": "-0.786%"},
      {"smiles": "COc1cc([C@@H]2c3cc4c(cc3[C@@H](O[C@@H]3O[C@@H]5CO[C@@H](c6cccs6)O[C@@H]5[C@H](O)[C@@H]3O)[C@H]3COC(=O)[C@H]23)OCO4)cc(OC)c1O", "activity (normalised, proliferation)": "-0.0351%"},
      {"smiles": "CN(C)c1ccc2nc3ccc(=[N+](C)C)cc-3sc2c1", "activity (normalised, proliferation)": "19.1%"},
      {"smiles": "CCC[C@H](Nc1nc(-c2ccc(NC(=O)NCC)c(OC)c2)ncc1C)c1cccnc1", "activity (normalised, proliferation)": "-0.168%"},
      {"smiles": "O=C(Nc1cn[nH]c1-c1nc2ccc(CN3CCOCC3)cc2[nH]1)NC1CC1", "activity (normalised, proliferation)": "1.76%"},
      {"smiles": "CCN(CC)Cc1cc(Nc2ccnc3cc(Cl)ccc23)ccc1O", "activity (normalised, proliferation)": "-0.453% [at 23.2 µM]"},
      {"smiles": "COC1=C2C[C@@H](C)C[C@H](OC)[C@@H](O)[C@@H](C)C=C(C)[C@H](OC(N)=O)[C@@H](OC)C=CC=C(C)C(=O)NC(=CC1=O)C2=O", "activity (normalised, proliferation)": "-2.24%"},
      {"smiles": "CC(C)n1nc(-c2ccc3oc(N)nc3c2)c2c(N)ncnc21", "activity (normalised, proliferation)": "-0.709%"},
      {"smiles": "CC(C)C[C@H](NC(=O)[C@H](CCc1ccccc1)NC(=O)CN1CCOCC1)C(=O)N[C@@H](Cc1ccccc1)C(=O)N[C@@H](CC(C)C)C(=O)[C@@]1(C)CO1", "activity (normalised, proliferation)": "0.732%"},
      {"smiles": "Cc1nc2cnc3ccc(C#Cc4cccnc4)cc3c2n1-c1ccc(C(C)(C)C#N)cc1", "activity (normalised, proliferation)": "1.13%"},
      {"smiles": "CCS(=O)(=O)Nc1ccc2[nH]c(O)c(C(=Nc3ccc(CN4CCCCC4)cc3)c3ccccc3)c2c1", "activity (normalised, proliferation)": "-1.43%"},
      {"smiles": "CO[C@H]1O[C@@H]2O[C@@]3(C)CC[C@@H]4[C@@H](C)CC[C@@H]([C@H]1C)[C@@]24OO3", "activity (normalised, proliferation)": "-0.929%"},
      {"smiles": "CCc1nc(N)nc(N)c1-c1ccc(Cl)cc1", "activity (normalised, proliferation)": "0.0675%"}
    ]}
  ]
}
